# Source: PubChem BioAssay (Tox21)
# Active and inactive are the calls of the source. Where a call stands in place of a potency, no number is given. Calls come from the whole dose curve; as a rule, active = well fitted curve in the direction sought with a large enough effect in the repeat runs; inconclusive = weak or mixed curves; inactive = flat fitted curve, though single readings scatter.
# Test: qHTS assay to test for compound auto fluorescence at 460 nm (blue) in HepG2 cell free culture (AID 720685)
# Conditions: Cell-free culture medium, blue autofluorescence 405/460 nm; series mostly up to 46 µM
# From the text: U.S. Tox21 Program National Center for Advancing Translational Sciences [NCATS] NIH Chemical Genomics Center [NCGC] U.S. Environmental Protection Agency [EPA] National Institutes of Environmental Health Sciences [NIEHS] National Toxicology Program [NTP] U.S. Food and Drug Administration [FDA] Tox21 Assay Overview: Compound auto fluorescence often interferes with screening of the compound library against various biological targets and signaling pathways. Some of these compounds may have fluorophoric properties. Such properties may interfere with the assay outputs resulting in false positives and/or negatives. To decrease such complications and ensure the compound activities are relevant in terms of biological response, the Tox21 10K compound library was screened for auto fluorescence. From the fluorophores used as reporter signals in our screening assays, the auto fluorescence equivalencies of compounds against three fluorophores have been evaluated: Triamterene, Fluorescein and Rose Bengal sodium for blue, green and red fluorescence, respectively. The fluorescence intensities were measured using Excitation/Emission wavelengths at 405/460nm, 485/535nm and 540/590nm for blue, green and red labels, respectively. This assay includes the blue fluorescence data.
# Tox21 Assay Protocol Summary: 5 uL of culture medium (MEM containing 10% FBS) per well was dispensed into black wall/clear bottom 1536-well plates using a Multidrop Combi Dispenser (ThermoFisher Scientific, Waltham, MA). After 23 nL compound or DMSO vehicle was transferred into assay plate by a pintool work station (Kalypsys, San Diego, CA), fluorescence intensities in the assay plates were measured by an Envision (PerkinElmer, Shelton, CT) plate reader using three labels for measuring blue, green and red fluorescence at […] 460, 535 and 590nm respectively.
row,SMILES,Potency
1,CC[C@@H](C)[C@H](N)C(=O)O,inactive
2,CC(C)c1ncc([N+](=O)[O-])n1C,inactive
3,C[C@@H]1C(=O)NC2=Nc3cccc(Cl)c3CN21,inactive
4,CC[C@@]1([C@@H]2O[C@@H]([C@H]3O[C@@](O)(CO)[C@H](C)C[C@@H]3C)C[C@@H]2C)CC[C@H]([C@]2(C)CC[C@]3(C[C@H](O)[C@@H](C)[C@@H]([C@@H](C)[C@@H](OC)[C@H](C)C(=O)O)O3)O2)O1 (stereo in doubt),inactive
5,CC(C)(C)C(=O)OCC(=O)[C@H]1CC[C@H]2[C@@H]3CCC4=CC(=O)CC[C@]4(C)[C@H]3CC[C@]12C,inactive
6,O=C(O)/C=C/C(=O)Nc1ccc(S(=O)(=O)Nc2nccs2)cc1,inactive
7,O=C1c2c(O)cccc2[C@H]([C@@H]2O[C@H](CO)[C@@H](O)[C@H](O)[C@H]2O)c2cc(CO)cc(O)c21,inactive
8,O=C(CCCCCCCCc1cccnc1)N1CCC(C=C(c2ccccc2)c2ccccc2)CC1,inactive
9,O=C1C2CC3CC1CC(O)(C3)C2,inactive
10,O=P(O)(O)C(O)(Cn1ccnc1)P(=O)(O)O,inactive
11,O=P(O)(O)CP(=O)(O)O,inactive
12,CCCOC(=O)c1ccccc1O,inactive
13,CC[N+](CC)(CC)CCC(O)(c1ccccc1)C1CCCCC1 (stereo not given),inactive
14,O=[N+]([O-])c1ccc(O)c2ncccc12,inactive
15,COc1ccc(/C=C/C(=O)O)cc1,inactive
16,CC12CCC(C1)C(C)(C)C2=O (stereo not given),inactive
17,COc1c(O)cc2c(c1O)[C@@H]1O[C@H](CO)[C@@H](O)[C@H](O)[C@H]1OC2=O,inactive
18,NC(N)=NCc1cccc(I)c1,inactive
19,NC(=O)c1cc[n+](CC2=C(C(=O)O)N3C(=O)[C@@H](NC(=O)C(c4ccccc4)S(=O)(=O)[O-])[C@H]3SC2)cc1 (stereo not given in full),inactive
20,CC1(C)S[C@@H]2[C@H](N3C(=O)C(c4ccccc4)NC3(C)C)C(=O)N2[C@H]1C(=O)O (stereo not given in full),inactive

row,SMILES,Potency
1,C=CCN1C(=O)C(CC(C)C)NC1=S (stereo not given),inactive
2,Clc1nc(C(Cl)(Cl)Cl)c(Cl)c(Cl)c1Cl,inactive
3,CCOc1ccc([N+](=O)[O-])cc1,inactive
4,Nc1nc(NC2CC2)c2ncn([C@@H]3C=C[C@@H](CO)C3)c2n1,inactive
5,CC(C)=CCC/C(C)=C/CC/C(C)=C/CC/C(C)=C/CC1=C(C)C(=O)c2ccccc2C1=O,inactive
6,COC(=O)C[C@](O)(CCCC(C)(C)O)C(=O)O[C@@H]1C(OC)=CC23CCCN2CCc2cc4c(cc2[C@H]13)OCO4 (stereo not given in full),inactive
7,N[C@H](CO)C(=O)O,inactive
8,CO[C@H]1C[C@@H]2CC[C@@H](C)[C@@](O)(O2)C(=O)C(=O)N2CCCC[C@H]2C(=O)O[C@H]([C@H](C)C[C@@H]2CC[C@@H](O)[C@H](OC)C2)CC(=O)[C@H](C)C=C(C)[C@@H](O)[C@@H](OC)C(=O)[C@H](C)C[C@H](C)/C=C/C=CC=C1C,inactive
9,CCCCCCCCCCCC[n+]1ccc2ccccc2c1,inactive
10,CO/N=C(\C(=O)N[C@@H]1C(=O)N2C(C(=O)[O-])=C(C[n+]3cccc4c3CCC4)CS[C@H]12)c1csc(N)n1,inactive
11,CS(=O)(=O)c1ccc([C@@H](O)[C@@H](COC(=O)CN)NC(=O)C(Cl)Cl)cc1,inactive
12,N[C@@H](Cc1ccc(O)c(O)c1)C(=O)O,inactive
13,CC[C@H]1OC(=O)[C@H](C)C(=O)[C@H](C)[C@@H](O[C@@H]2O[C@H](C)C[C@H](N(C)C)[C@H]2O)[C@](C)(OC)C[C@@H](C)C(=O)[C@H](C)[C@H]2N(CCCCn3cnc(-c4cccnc4)c3)C(=O)O[C@]12C,inactive
14,CN1CC[C@H](c2c(O)cc(O)c3c(=O)cc(-c4ccccc4Cl)oc23)[C@H](O)C1,inactive
15,NCC[C@H](O)C(=O)N[C@@H]1C[C@H](N)[C@@H](O[C@H]2O[C@H](CN)CC[C@H]2N)[C@H](O)[C@H]1O[C@H]1O[C@H](CO)[C@@H](O)[C@H](N)[C@H]1O,inactive
16,CC(C)=CCC/C(C)=C/CC/C(C)=C/CC/C=C(\C)CC/C=C(\C)CCC=C(C)C,inactive
17,Cc1cc(-c2ccc(N=Nc3ccc4c(S(=O)(=O)O)cc(S(=O)(=O)O)c(N)c4c3O)c(C)c2)ccc1N=Nc1ccc2c(S(=O)(=O)O)cc(S(=O)(=O)O)c(N)c2c1O,inactive
18,CC[C@@H](C(=O)[C@@H](C)[C@@H](O)[C@H](C)CCc1ccc(C)c(O)c1C(=O)O)[C@H]1O[C@](CC)([C@H]2CC[C@](O)(CC)[C@H](C)O2)C[C@@H]1C,inactive
19,C=CCc1cc(S(=O)(=O)c2ccc(O)c(CC=C)c2)ccc1O,inactive
20,C=C1C(CCl)(CCl)C2(Cl)C(Cl)C(Cl)C1(Cl)C2(Cl)Cl (stereo not given),inactive
